Test results published in PubChem BioAssay (NCATS).
Results filed as inconclusive are left out. Activity calls are given as the source filed them. The call rests on the fitted dose curve; in most records, active means well fitted cell-killing curve with a large enough effect; inconclusive means small, poorly fitted or top-dose-only effect, or effect the other way; inactive means no such curve, though single readings can be large or run the other way.

Assays:
[1] = Quantitative High-Throughput drug screen in 47 multiple myeloma cell lines against the NCATS MIPE library collection: OCIMY1_PLB cell viability assay (AID 1918979); further: nearly all actives have a fitted effect of over 35% in size;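 on viability: 100% = DMSO-only wells and 0% = cell-free media-only wells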
In short: (§1)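 MIPE 4.0 approved/investigational drugs; 500 cells/well; 48 h 37 °C humidified 5% CO2; CTG luminescence readout; DMSO = 100%, media = 0% viability.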

[2] = Quantitative High-Throughput drug screen in 47 multiple myeloma cell lines against the NCATS MIPE library collection: MM1S_ATCC cell viability assay (AID 1918980); further: nearly all actives have a fitted effect of over 45% in size
In short: as §1

[3] = Quantitative High-Throughput drug screen in 47 multiple myeloma cell lines against the NCATS MIPE library collection: LP1_DSMZ cell viability assay (AID 1918982); further: nearly all actives have a fitted effect of over 35% in size
In short: as §1

[4] = Quantitative High-Throughput drug screen in 47 multiple myeloma cell lines against the NCATS MIPE library collection: KMS28PE_JCRB cell viability assay (AID 1918983); further: nearly all actives have a fitted effect of over 35% in size
In short: as §1

[5] = Quantitative High-Throughput drug screen in 47 multiple myeloma cell lines against the NCATS MIPE library collection: L363_DSMZ cell viability assay (AID 1918984); further: nearly all actives have a fitted effect of over 40% in size
In short: as §1

[6] = Quantitative High-Throughput drug screen in 47 multiple myeloma cell lines against the NCATS MIPE library collection: KMS34_JCRB cell viability assay (AID 1918985); further: nearly all actives have a fitted effect of over 40% in size
In short: as §1

[7] = Quantitative High-Throughput drug screen in 47 multiple myeloma cell lines against the NCATS MIPE library collection: OCIMY5_PLB cell viability assay (AID 1918988); further: nearly all actives have a fitted effect of over 65% in size
In short: as §1

[8] = Quantitative High-Throughput drug screen in 47 multiple myeloma cell lines against the NCATS MIPE library collection: OPM1_PLB cell viability assay (AID 1918989); further: nearly all actives have a fitted effect of over 40% in size
In short: as §1

[9] = Quantitative High-Throughput drug screen in 47 multiple myeloma cell lines against the NCATS MIPE library collection: SKMM1_PLB cell viability assay (AID 1919863); conditions: SKMM1 myeloma viability, CellTiter-Glo ATP, 48 h; viability: hits give low values; further: nearly all actives have a fitted effect of over 35% in size
In short: as §1

[10] = Quantitative High-Throughput drug screen in 47 multiple myeloma cell lines against the NCATS MIPE library collection: XG6_PLB cell viability assay (AID 1919865); further: nearly all actives have a fitted effect of over 40% in size
In short: as §1

[11] = Quantitative High-Throughput drug screen in 47 multiple myeloma cell lines against the NCATS MIPE library collection: PE2_PLB cell viability assay (AID 1919869); further: nearly all actives have a fitted effect of over 35% in size
In short: as §1

[12] = Quantitative High-Throughput drug screen in 47 multiple myeloma cell lines against the NCATS MIPE library collection: PCM6_Riken cell viability assay (AID 1919870); further: nearly all actives have a fitted effect of over 30% in size
In short: as §1

[13] = Quantitative High-Throughput drug screen in 47 multiple myeloma cell lines against the NCATS MIPE library collection: OPM2_DSMZ cell viability assay (AID 1919872); further: nearly all actives have a fitted effect of over 30% in size
In short: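 qHTS of the MIPE 4.0 collection: 500 myeloma cells/well, 48 h drug exposure at 37C in 5% CO2, then CellTiter-Glo for 5 min at room temperature before luminescence reading.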

[14] = Quantitative High-Throughput drug screen in 47 multiple myeloma cell lines against the NCATS MIPE library collection: MM1R_ATCC cell viability assay (AID 1918981); further: nearly all actives have a fitted effect of over 35% in size
In short: as §1

[15] = Quantitative High-Throughput drug screen in 47 multiple myeloma cell lines against the NCATS MIPE library collection: OCIMY7_PLB cell viability assay (AID 1918987); conditions: OCI-MY7 myeloma viability, CellTiter-Glo ATP, 48 h; viability (% of DMSO): at 45.8 µM (top of the series); further: nearly all actives have a fitted effect of over 65% in size
In short: as §1

[16] = Quantitative High-Throughput drug screen in 47 multiple myeloma cell lines against the NCATS MIPE library collection: U266_ATCC cell viability assay (AID 1919864); further: nearly all actives have a fitted effect of over 35% in size;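 on viability (% of DMSO control): 0% = media-only wells without cells and 100% = DMSO-only wells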
In short: as §1

[17] = Quantitative High-Throughput drug screen in 47 multiple myeloma cell lines against the NCATS MIPE library collection: XG1_PLB cell viability assay (AID 1919866); further: nearly all actives have a fitted effect of over 35% in size
In short: as §1

[18] = Quantitative High-Throughput drug screen in 47 multiple myeloma cell lines against the NCATS MIPE library collection: VP6_DJ cell viability assay (AID 1919867); further: nearly all actives have a fitted effect of over 40% in size;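 on viability (% of DMSO): 100% = DMSO-only wells and 0% = wells with media alone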
In short: as §1

[19] = Quantitative High-Throughput drug screen in 47 multiple myeloma cell lines against the NCATS MIPE library collection: UTMC2_PLB cell viability assay (AID 1919868); conditions: CellTiter-Glo ATP luminescence, 48 h; viability (% of DMSO control): at 45.8 µM (top of the series); further: nearly all actives have a fitted effect of over 55% in size;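 on viability (% of DMSO control): 100% = DMSO-only wells and 0% = media-only wells without cells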
In short: as §1

[20] = Quantitative High-Throughput drug screen in 47 multiple myeloma cell lines against the NCATS MIPE library collection: RPMI8226_ATCC cell viability assay (AID 1919871); further: nearly all actives have a fitted effect of over 30% in size
In short: as §1
Potency means the concentration at half of the fitted maximal effect.

COC(=O)[C@H](CCCN=C(N)N)NS(=O)(=O)c1ccc(C)cc1
inactive: Potency [1] | Potency [2] | Potency [3] | Potency [4] | Potency [5] | Potency [6] | Potency [7] | Potency [8] | viability [9] 122% | Potency [11] | Potency [12] | Potency [13]
active: Potency [10] 11800 nM

C[C@@]12C(=O)OC(=O)[C@@]1(C)C1CCC2O1
active: Potency [1] 5260 nM | Potency [14] 2350 nM | Potency [3] 3720 nM | Potency [4] 2350 nM | Potency [5] 3720 nM | Potency [6] 833 nM | Potency [15] 743 nM | Potency [7] 2960 nM | Potency [8] 372 nM | Potency [9] 7430 nM | Potency [16] 1660 nM | Potency [10] 4180 nM | Potency [17] 2640 nM | Potency [18] 2350 nM | Potency [19] 46.9 nM | Potency [12] 2350 nM | Potency [20] 2960 nM | Potency [13] 662 nM

CC(N[C@H]1CCCC[C@H]1NC(=O)c1ccc(Cl)cc1)c1cccc2ccccc12 (some centres not stated)
active: Potency [2] 8330 nM | Potency [5] 83.3 nM
inactive: Potency [1] | Potency [3] | Potency [4] | Potency [8] | viability [9] 94.8% | Potency [16] | Potency [20] | Potency [13]

N=c1ccn2c(n1)O[C@H]1[C@@H](O)[C@@H](CO)O[C@H]12
inactive: Potency [1] | Potency [3] | Potency [4] | Potency [20] | Potency [13]
active: Potency [2] 2640 nM | Potency [15] 332 nM | Potency [9] 148 nM | Potency [16] 18700 nM | Potency [17] 5900 nM | Potency [18] 18700 nM | Potency [19] 14800 nM

CC(C)NC[C@@H](C(=O)N1CCN(c2ncnc3c2[C@H](C)C[C@H]3O)CC1)c1ccc(Cl)cc1
active: Potency [1] 16600 nM | Potency [2] 46.9 nM | Potency [4] 1480 nM | Potency [5] 37.2 nM | Potency [6] 14800 nM | Potency [7] 1660 nM | Potency [8] 372 nM | Potency [9] 10500 nM | Potency [16] 18700 nM | Potency [10] 1660 nM | Potency [17] 1870 nM | Potency [18] 833 nM | Potency [19] 105 nM | Potency [12] 1320 nM | Potency [20] 11800 nM | Potency [13] 18700 nM

CC(=O)C1=C(O)C=C2Oc3c(C(C)=O)c(O)c(C)c(O)c3C2(C)C1=O (configuration not stated)
inactive: Potency [1] | Potency [2] | Potency [14] | Potency [6] | Potency [17] | Potency [18] | Potency [19] | Potency [12] | Potency [20] | Potency [13]
active: Potency [7] 1.2 nM

O=C(O)c1ccc(Nc2ncc3c(n2)-c2ccc(Cl)cc2C(c2c(F)cccc2F)=NC3)cc1
inactive: Potency [1]
active: Potency [2] 18700 nM | Potency [15] 209 nM | Potency [7] 332 nM | Potency [8] 5900 nM | Potency [16] 20900 nM | Potency [10] 662 nM | Potency [17] 418 nM | Potency [18] 5900 nM | Potency [19] 1660 nM | Potency [12] 16600 nM | Potency [20] 14800 nM

COc1ccc(CCC(=O)c2c(O)cc(O[C@@H]3O[C@H](CO)[C@@H](O)[C@H](O)[C@@H]3O[C@@H]3O[C@@H](C)[C@H](O)[C@@H](O)[C@@H]3O)cc2O)cc1O
active: Potency [2] 9350 nM | Potency [15] 10500 nM | Potency [10] 5260 nM | Potency [17] 7430 nM | Potency [19] 9350 nM | Potency [11] 7430 nM | Potency [12] 7430 nM
inactive: Potency [1] | Potency [3] | Potency [4] | Potency [6] | Potency [8] | Potency [13]

CC(C)c1cc(C(C)C)c(CC(=O)NS(=O)(=O)Oc2c(C(C)C)cccc2C(C)C)c(C(C)C)c1
active: Potency [1] 20900 nM | Potency [3] 20900 nM | Potency [4] 23500 nM | Potency [6] 18700 nM | Potency [7] 33200 nM | Potency [8] 9350 nM | Potency [9] 26400 nM | Potency [19] 10500 nM | Potency [11] 5900 nM | Potency [13] 23500 nM
inactive: Potency [2] | Potency [16]

COc1cc2c(cc1O)CCC1C2CC[C@@]2(C)C1CC[C@@H]2O (some centres not stated)
active: Potency [1] 3320 nM | Potency [2] 4690 nM | Potency [6] 2090 nM | Potency [15] 469 nM | Potency [7] 1180 nM | Potency [8] 5260 nM | Potency [9] 833 nM | Potency [16] 13200 nM | Potency [10] 469 nM | Potency [17] 662 nM | Potency [18] 2640 nM | Potency [19] 935 nM | Potency [11] 3720 nM

C[C@H](CCC(=O)O)[C@H]1CC[C@H]2[C@@H]3[C@H](O)C[C@@H]4C[C@H](O)CC[C@]4(C)[C@@H]3CC[C@]12C
inactive: Potency [1] | Potency [2] | Potency [3] | Potency [4] | Potency [5] | Potency [6] | Potency [8] | viability [9] 131% | Potency [10] | Potency [17] | Potency [11] | Potency [12] | Potency [20] | Potency [13]

CC(=O)[C@]1(O)Cc2c(O)c3c(c(O)c2[C@@H](O[C@H]2C[C@H](N)[C@@H](O)[C@H](C)O2)C1)C(=O)c1ccccc1C3=O
active: Potency [1] 743 nM | Potency [2] 16.6 nM | Potency [3] 1320 nM | Potency [4] 187 nM | Potency [5] 1320 nM | Potency [6] 235 nM | Potency [15] 166 nM | Potency [7] 132 nM | Potency [8] 418 nM | Potency [9] 187 nM | Potency [16] 264 nM | Potency [10] 235 nM | Potency [17] 166 nM | Potency [18] 418 nM | Potency [19] 37.2 nM | Potency [11] 132 nM | Potency [12] 187 nM | Potency [13] 662 nM
